Test results as given in PubChem BioAssay (NCI).
About 83,000 compounds went through this panel and 20% of them were active in at least one assay; those are over-represented in the sample as a whole.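 Results are percent growth after 48 hours of single-concentration exposure. 100 means growth as in untreated cells, lower positive values show inhibition; negative values down to -100 show cell death.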 Calls of active or inactive are those of the source. How the source made its calls: active means growth percent below 10; inactive means the rest.

Tested on: SK-MEL-28 melanoma
Test: NCI-60 one-dose screen, 48 h (100 = growth as untreated, 0 = no growth, -100 = all killed)
Details: 10 µM

| Structure (SMILES) | growth |
| --- | --- |
| O=C(NC(=S)Nc1cccc(NC(=S)NC(=O)c2ccccc2)c1)c1ccccc1 | 55.3% (inactive) |
| COc1cc(C(=O)Nc2ccc(-c3nc4ccccc4[nH]3)cc2)cc(OC)c1OC | 50% (inactive) |
| CN(C)c1ccc(N=Cc2ccc(N3CCOCC3)cc2)cc1 | 114% (inactive) |
| Cc1ccc(C)c(-c2csc(Nc3ccc(C)c(C)c3)n2)c1 | -93.3% (active) |
| COc1ccc(-c2nsc3c2NC(=O)CC3c2ccsc2)cc1 (stereo not given) | 42.7% (inactive) |
| O=C(NCCCN1CCC(N2CCCCC2)CC1)C1=Cc2cc(Br)ccc2OC1 | 80.9% (inactive) |
| CN1CCN(Cc2ccc(C(=O)Nc3cncc(C#Cc4cnc5cccnn45)c3)cc2C(F)(F)F)CC1 | 67% (inactive) |
| Cc1ccccc1CNC(=O)C1CN(c2ccc(Cl)cc2)N(c2ccc(Cl)cc2)C1=O (stereo not given) | 91% (inactive) |
| Cc1sc2ncn(CC(=O)Nc3ccc(S(N)(=O)=O)cc3)c(=O)c2c1C | 110% (inactive) |
| Fc1cccc(COc2ccc(Nc3ncnc4onc(-c5ccccc5)c34)cc2)c1 | 55.2% (inactive) |
| Clc1ncccc1Nc1ccc2nnc(-c3ccncc3)n2n1 | 112% (inactive) |
| CCc1ccc(CNCC(O)c2ccccc2)cc1 (stereo not given) | 74.7% (inactive) |
| COc1ccc2oc(=O)cc(Cn3cc(Cn4cnc5c4c(=O)n(C)c(=O)n5C)nn3)c2c1 | 105% (inactive) |
| COc1ccc(N(C)c2nc(N)nc3sc4c(c23)CCCC4)cc1 | 55% (inactive) |
| O=C(NCc1ccccc1)C1CN(c2ccc(Cl)cc2)N(c2ccc(Cl)cc2)C1=O (stereo not given) | 88.9% (inactive) |
